From PubChem BioAssay
Pf Dd2 inh = Plasmodium falciparum Dd2 growth inhibition; P. falciparum Dd2 growth, SYBR Green, 72 h; Potency, µM (top dose mostly 28.9 µM), hits mostly inhibitors; 120,000 tested, 4.3% active; active means well fitted inhibition curve with a large enough effect; further: nearly all actives have a fitted effect of over 65% in size
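Infected erythrocytes (Dd2, 0.3% parasitemia, 2.5% hematocrit final) are added to compound in RPMI-1640/Albumax II medium, grown 72 h at 37C in low oxygen, then lysed with saponin/Triton-X containing SYBR Green and read by fluorescence.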
Large screens that a line does not name were inactive. The full list was thinned out, with hits kept by preference.

O=S(=O)(c1ccccc1Cl)N1CCCC1c1nncn1C1CCCC1 (configuration not stated)	none
Cc1cc(Nc2cccc(Cl)c2)nc2ccc(NC(=O)Cc3ccc(Cl)cc3)cc12	none
O=C(NCC(F)F)C1CN(Cc2ccccc2)C(=O)N1 (configuration not stated)	none
COc1ccc(NC(=O)c2cc3sc(C)c(CN4CCCCC4)c3[nH]2)cc1OC	Pf Dd2 inh 2.2µM
Cc1cnc(-c2cccnc2)n1CC1CCN(CC2CC2)CC1	none
O=C(CC[C@H]1NC(=O)c2ccccc2NC1=O)NCCn1cnc2ccccc21	none
O=C(Nc1cccc(NC(=O)c2ccccc2F)c1)c1ccccc1	none
O=C([C@@H]1C[C@H](Oc2cccnc2)CN1C(=O)c1n[nH]c(=O)c2ccccc12)N1CCCC1	none
CCN1C(=O)CCN(CC2CCCCC2)CC12CCOCC2	Pf Dd2 inh 3.5µM
CC1=C[C@@H](CN2CCOCC2)[C@H](C(C)C)C[C@H]1Cc1nnc(-c2ccncc2)o1	none
Cc1sc2cc(C(=O)NC(C)C)[nH]c2c1CN1CCCCC1	none
COc1ccc(C)cc1NC(=O)c1ccc2c(SCC(=O)O)c3c(nc2c1)CCCC3	none
Cc1ccc(Cn2ccn3nc4c(c3c2=O)CCCC4)cc1	none
CN(Cc1cnn(C)c1)C(=O)C1C2C(=O)N(Cc3ccc(F)cc3)C[C@@]23C=C[C@@H]1O3 (some centres not stated)	none
Cc1ccc(C2CCN(C(=O)c3cnn(-c4cccc(Cl)c4)c3C3CCN(C(=O)OC(C)(C)C)CC3)C2)cc1 (configuration not stated)	Pf Dd2 inh 4.5µM
CCN1CCN(c2cc(C)c3cc(NC(=O)c4cccc(C(F)(F)F)c4)ccc3n2)CC1	Pf Dd2 inh 5.6µM
CN(C)C(=O)c1cccnc1OC1CCNCC1	none
CC(=O)NC1CC2(CCN(C(=O)Cc3ccc(O)cc3)CC2)c2ccccc21 (configuration not stated)	none
COc1ccccc1-c1[nH]nc2ncc(-c3cccc(O)c3)nc12	none
O=C(Nc1sc2c(c1C(=O)N1CCCCC1)CCCC2)c1ccccc1Cl	none
COc1ccc(C2c3[nH]c4ccc(OC)cc4c3CCN2C(=O)Nc2ccccc2)cc1 (configuration not stated)	Pf Dd2 inh 6.31µM
COCCN1C(=O)c2ccccc2C(C(=O)NCc2ccc(F)cc2)C12CCCC2 (configuration not stated)	none
O=C(NC1CCN(c2cc(-c3ccccc3)[nH]n2)CC1)c1cccc(Cl)c1	none
Cc1ccc(NC(=O)Cn2cc(C(=O)c3ccco3)c3ccccc32)cc1C	Pf Dd2 inh 8.9µM
CN1CCC2(CC1)CCN(Cc1ccc(OCC(O)CN3CCCCC3)cc1)C2 (configuration not stated)	none
CCN1CCN(Cc2c(O)ccc3c(=O)c(Oc4ccccc4C(C)C)c(C(F)(F)F)oc23)CC1	Pf Dd2 inh 0.063µM
Cc1cccc(C)c1Oc1ncccc1CNC(=O)CCN1CCCCO1	none
COCCN1C(=O)c2ccccc2C(C(=O)Nc2nnc(C(C)C)s2)C12CCCCC2 (configuration not stated)	Pf Dd2 inh 11µM
Cc1cc2c(cc1C(=O)N1C[C@@H](C)[C@](O)(C3CCC3)C1)OCCO2	none
CC(Cc1ccncc1)Nc1nccc(-c2cnn(-c3ccccc3F)c2)n1 (configuration not stated)	Pf Dd2 inh 5µM
O=C(O)CCC1CCN(C(=O)c2ccccc2F)CC1	none
O=C(N[C@H]1C[C@H]2C(=O)NC[C@@H](CCC(=O)N3CCN(c4ccccc4)CC3)N2C1)c1ccco1	none
Cc1ccccc1Cn1c(SCc2ccc(C(=O)NC3CCCC3)cc2)nc2ccncc21	none
CC(C)=CC(=O)N1C[C@@H](NC(=O)Nc2ccc(F)cc2F)C[C@H]1C(=O)N[C@H](Cc1c[nH]c2ccccc12)C(N)=O	none
CCOc1ccccc1NC(=O)N1C[C@H](Oc2cccnc2)C[C@@H]1C(=O)N1CCOCC1	none
Cn1ccnc1CN1CCNc2cc(Nc3ccccc3)ncc2C1	none
COc1ccc(C(C)NC(=O)c2cc3c(N4CCSCC4)nc(C)cn3n2)cc1OC (configuration not stated)	none
CC(=O)N[C@H]1C[C@@H](Cc2cc(CC(C)C)on2)C1(C)C	none
CC(C)c1nc2c(c(-c3ccc(O)cc3)n1)CN(CC1CCCCC1)CC2	Pf Dd2 inh 3.55µM
Cc1ccc(CN2CCC(C(=O)N3CCCCCCNC(=O)CC3)CC2)o1	none
COc1ccc(CN2C(=O)COC[C@H]2C(=O)NCc2ccc(Cl)cc2)cc1OC	none
CS(=O)(=O)N(Cc1cccnc1)C1CN(C(=O)Nc2ccc3c(c2)OCCO3)C1	none
Cc1cc2nc3n(c(=O)c2n1CC(=O)Nc1ccc2c(c1)OCO2)CCC3	none
CCOC(=O)C1CCN(C(=O)CN2c3ccc(CC)cc3-c3ccccc3S2(=O)=O)CC1	none
O=C(Nc1ccc([C@@H](O)[C@H]2COCC(=O)N2Cc2ccc(F)cc2)cc1)c1cccs1	none
Cc1ccc(C(=O)Nc2ccccc2)cc1S(=O)(=O)N1CCCC1	none
COc1ccc(CNc2nccc(CCC(F)(F)F)n2)cc1OC	none
CCN(CCNC(=O)c1cc2c(s1)CN(C1CC1)C2)c1cccc(C)c1	none
COc1nc2c(cc1CNC(=O)CC1CCC(=O)N1)C(=O)N(C1CCCC1)C2 (configuration not stated)	none
CN1CC2(CCCN(C(=O)c3cn4cc(Cl)ccc4n3)C2)OC1=O (configuration not stated)	none
O=C(NCCCN1CCCC1=O)c1ccc2c(c1)[nH]c(=O)n2C1CCC(O)CC1 (configuration not stated)	none
O=C(Nc1ccc([C@@H](O)[C@H]2COCC(=O)N2CCCc2ccccc2)cc1)c1cnccn1	Pf Dd2 inh 12.6µM
CCn1cc(C(=O)NCc2ccccc2OC)c(=O)c2cc(S(=O)(=O)N3CCCCC3)ccc21	Pf Dd2 inh 10µM
C=CCOC(=O)C1=C(C)N=C2SC=C(CC(=O)NCc3ccc(F)cc3)N2C1c1ccccc1C (configuration not stated)	Pf Dd2 inh 3.2µM
O=C(Nc1ccc(Cl)cc1)c1cc2c(-c3ccccc3)nn(-c3ccccc3)c2s1	Pf Dd2 inh 1.12µM
CCn1cc(S(=O)(=O)c2cccc(Cl)c2)c(=O)c2cc(F)c(N3CCC(C)CC3)cc21	none
O=C(O)[C@]12CN(Cc3ccncc3)C[C@H]1CN(C1CCOCC1)C2	none
O=C(NCc1ccccc1)c1ccc(-c2cccc3c2CCNC3)o1	Pf Dd2 inh 11µM
O=C(Cn1c2ncccc2c(=O)n1-c1ccccc1)Nc1ccc(Cl)cc1C(F)(F)F	none
O=C(CCC[C@@H]1[C@H]2CCCN3CCC[C@@H](CN1C(=O)c1ccccc1)[C@@H]23)NCc1ccccc1	none
Cc1noc(-c2cn(C3CCN(C(=O)c4cccc(C#N)c4)CC3)nn2)n1	none
O=C(Cn1nc2c(cc1=O)CCCC2)NCCN1CCOCC1	none
Cc1ccc(N2C(=O)N(Cc3cccc(Cl)c3)c3ccccc3S2(=O)=O)cc1	none
O=C(NC1CC1)[C@@H]1C[C@H](Oc2cccnc2)CN1C(=O)Cc1cccc(F)c1	none
CCc1ccc(C(=O)c2cn(CC(=O)Nc3cc(OC)cc(OC)c3)c3ccc(CC)cc3c2=O)cc1	none
CC(C)c1noc(-c2cccn3c(CNC(=O)Cc4ccccc4Cl)nnc23)n1	none
CO[C@H]1C(=O)N(C(C)C)[C@H]1C1CCN(C(=O)Cc2ccncc2)CC1	none
COC(=O)C(=O)N[C@H]1C[C@@H](Cc2cc(-c3ccccc3)on2)C1(C)C	none
COc1ccc(/C=C/CN2CCC3(CC2)C(=O)N(Cc2cccnc2)C(=O)N3C)cc1	none
